Source: PubChem BioAssay (NCI)
Compounds without any hit were thinned out: in the full panel of roughly 83,000, 20% have a hit.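 For each line, cells grew in 96-well plates with the test compound present at a single concentration for 48 hours.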 The source made the active and inactive calls. How the source made its calls: active means growth percent below 10; inactive means the rest.

What follows are molecules tested on T-47D breast (assay: NCI-60 one-dose screen, 48 h (100 = growth as untreated, 0 = no growth, -100 = all killed)). Details: 10 µM unless noted.
In the case of `COc1ccc(C(=O)c2c(N)nc3n2CCCC3)cc1OC`, the growth was 101% (inactive). In the case of `O=C(CSc1ccc(Cl)cc1)Nc1ccc(-c2nc3ccccc3s2)c(Cl)c1`, the growth was 34.4% (inactive). With `O=C1C=CC(=O)N1CO` the growth was 132% (inactive). With `COc1ccc2[nH]c(C(=O)OCc3ccc4cccc(O)c4n3)cc2c1` the growth was -53.9% (active). `COc1ccc(C(=O)C(C#N)c2cc(OC)c(OC)c(OC)c2)cc1` (stereo not drawn) was tested, and the growth was 98.3% (inactive). In the case of `Nc1cc2nc3ccccc3oc-2cc1=O`, the growth was 69.9% (inactive). With `C=CCn1c(C)nc2cc(Nc3nc(N4CCOCC4)nc4nc[nH]c34)ccc21` the growth was 75.4% (inactive). For `COc1cc2c(cc1OC)C(=O)C(Br)CC2` (stereo not drawn), the growth was 36.3% (inactive). For `O=c1c2sc3ncc(Cl)cc3c2nnn1-c1cccc(Cl)c1`, the growth was 74.7% (inactive). In the case of `CCCc1n(Cc2ccc3ccccc3c2)c2ccccc2[n+]1Cc1ccc2ccccc2c1`, the growth was -9.39% (active). In the case of `COc1cc(CN2CCO[C@H](COc3cccc(F)c3)C2)ccc1Cl`, the growth was 28.2% (inactive). `CCOC(=O)c1ccc(NC(=O)NC2=NCCS2)cc1` was tested, and the growth was 35.8% (inactive). For `O=C(OCc1ccc2c(Br)cc(Br)c(O)c2n1)c1cc2ccccc2[nH]1`, the growth was -69.5% (active). For `O=C1c2ccccc2C2N1CCC1CCc3ccccc3N12` (stereo not drawn), the growth was 107% (inactive). With `CCCCCCCCNC(C)C(O)c1ccc(SC(C)C)cc1` (stereo not drawn) the growth was 49.6% (inactive). `COc1cc(/C=C/C(=O)c2ccc(NC(=O)CSc3nnc(-c4ccc(Cl)cc4)n3-c3ccccc3)cc2)cc(OC)c1OC` was tested, and the growth was 47.5% (inactive). In the case of `O=C(c1ccccc1)N(CCCCl)C(=O)N(CCCCl)C(=O)c1ccccc1`, the growth was 93.1% (inactive). For `Cc1cc(C)cc(Nc2cc(C)nc3nc(C(F)(F)F)nn23)c1`, the growth was 29.5% (inactive). `Clc1ccc(Nc2ncnc3c2sc2ncccc23)c(Cl)c1` was tested, and the growth was 36.7% (inactive). For `Cc1ccc(Nc2nc(NCCO)c3ccccc3n2)cc1C`, the growth was 55.9% (inactive). For `COc1cc(NCCCCC(C)N)c2nccc(C)c2c1` (stereo not drawn), the growth was 48.1% (inactive). With `NC(=O)c1noc(C(=O)c2ccccc2)c1N` the growth was 100% (inactive). For `O=C(NO)c1ccc(NCc2csc3ccccc23)cc1`, the growth was 41.5% (inactive). `CC1=NC(c2ccc(Cl)cc2)C2=C(N1)/C(=C/c1ccc(Cl)cc1)CCC2` (stereo not drawn) was tested, and the growth was 82.5% (inactive). `COc1ccc(-c2nnc(SCC(=O)Nc3ccc(C(=O)/C=C/c4ccc(Cl)cc4)cc3)n2-c2ccccc2)cc1` was tested, and the growth was 88% (inactive). With `Oc1[nH]c2ccccc2c1/C=c1/ccc2c(c1)N=C(c1ccc(C(F)(F)F)cc1)N=2` the growth was 35.1% (inactive). `Fc1ccc(-c2nnc(N3CCOCC3)c3ccccc23)cc1` was tested, and the growth was 102% (inactive). For `COc1ccc2cc(-c3nc(C)c(C(C)=O)c(-c4ccc(C)cc4)n3)ccc2c1`, the growth was 72.1% (inactive). `C/C(=N\OC(=O)Nc1cccc(Cl)c1)c1ccccc1` was tested, and the growth was 95.9% (inactive). In the case of `Cc1ccc(O)c(Cc2ccccc2)c1`, the growth was 101% (inactive). For `Oc1c(C(c2ccc(F)cc2)N2CCCCC2)ccc2cncnc12` (stereo not drawn), the growth was 5.62% (active). In the case of `COc1ccc2[nH]cc(C(c3ccc(Cl)cc3)N3CCCC3)c2c1` (stereo not drawn), the growth was 74% (inactive). In the case of `COc1cc2c(cc1C)NC(=O)/C2=C\c1c[nH]c2ccccc12`, the growth was 65.8% (inactive). In the case of `C=CCn1c(SCC(=O)Nc2ccc(/C(C)=N\O)cc2)nnc1-c1cc(-c2ccc(Cl)cc2)nc2ccccc12`, the growth was 7.73% (active). With `COc1cccc2nc(Nc3cccc(NC(=O)c4cc(N5CCOCC5)cc(C(F)(F)F)c4)c3)ccc12` the growth was 42.4% (inactive). With `Cc1ccc(CSCc2ccc(C(=O)NC3CC3)o2)cc1` the growth was 48.4% (inactive). In the case of `Cc1n(Cc2ccc3ccccc3n2)cc[n+]1Cc1ccc2ccccc2c1`, the growth was 0.908% (active). For `Cc1ccc(S(=O)(=O)NC(CCC(=O)Nc2ccc(Cl)cc2)C(=O)Nc2ccc(Cl)cc2)cc1` (stereo not drawn), the growth was 16.5% (inactive). `O=C1Nc2ccccc2/C1=C/c1c[nH]c2ccccc12` was tested, and the growth was 68.3% (inactive).

These molecules were tested on BT-549 breast in the same assay as above. Details: 10 µM unless noted.
With `COc1ccc(C(=O)c2c(N)nc3n2CCCC3)cc1OC` the growth was 93.9% (inactive). With `O=C(CSc1ccc(Cl)cc1)Nc1ccc(-c2nc3ccccc3s2)c(Cl)c1` the growth was 95.2% (inactive). `O=C1C=CC(=O)N1CO` was tested, and the growth was 116% (inactive). With `COc1ccc2[nH]c(C(=O)OCc3ccc4cccc(O)c4n3)cc2c1` the growth was -79.3% (active). In the case of `COc1ccc(C(=O)C(C#N)c2cc(OC)c(OC)c(OC)c2)cc1` (stereo not drawn), the growth was 98.3% (inactive). `Nc1cc2nc3ccccc3oc-2cc1=O` was tested, and the growth was -47.1% (active). With `C=CCn1c(C)nc2cc(Nc3nc(N4CCOCC4)nc4nc[nH]c34)ccc21` the growth was 90.3% (inactive). With `COc1cc2c(cc1OC)C(=O)C(Br)CC2` (stereo not drawn) the growth was 16.1% (inactive). In the case of `O=c1c2sc3ncc(Cl)cc3c2nnn1-c1cccc(Cl)c1`, the growth was 85.4% (inactive). For `CCCc1n(Cc2ccc3ccccc3c2)c2ccccc2[n+]1Cc1ccc2ccccc2c1`, the growth was -76.6% (active). `COc1cc(CN2CCO[C@H](COc3cccc(F)c3)C2)ccc1Cl` was tested, and the growth was 50.2% (inactive). For `CCOC(=O)c1ccc(NC(=O)NC2=NCCS2)cc1`, the growth was 24.2% (inactive). For `O=C(OCc1ccc2c(Br)cc(Br)c(O)c2n1)c1cc2ccccc2[nH]1`, the growth was -84.3% (active). With `O=C1c2ccccc2C2N1CCC1CCc3ccccc3N12` (stereo not drawn) the growth was 88.1% (inactive). With `CCCCCCCCNC(C)C(O)c1ccc(SC(C)C)cc1` (stereo not drawn) the growth was 59.9% (inactive). With `COc1cc(/C=C/C(=O)c2ccc(NC(=O)CSc3nnc(-c4ccc(Cl)cc4)n3-c3ccccc3)cc2)cc(OC)c1OC` the growth was 59.6% (inactive). `O=C(c1ccccc1)N(CCCCl)C(=O)N(CCCCl)C(=O)c1ccccc1` was tested, and the growth was 103% (inactive). For `Cc1cc(C)cc(Nc2cc(C)nc3nc(C(F)(F)F)nn23)c1`, the growth was 49% (inactive). For `Clc1ccc(Nc2ncnc3c2sc2ncccc23)c(Cl)c1`, the growth was 44.6% (inactive). In the case of `Cc1ccc(Nc2nc(NCCO)c3ccccc3n2)cc1C`, the growth was 37.7% (inactive). `COc1cc(NCCCCC(C)N)c2nccc(C)c2c1` (stereo not drawn) was tested, and the growth was 94.5% (inactive). In the case of `NC(=O)c1noc(C(=O)c2ccccc2)c1N`, the growth was 98.2% (inactive). With `O=C(NO)c1ccc(NCc2csc3ccccc23)cc1` the growth was 77.6% (inactive). With `CC1=NC(c2ccc(Cl)cc2)C2=C(N1)/C(=C/c1ccc(Cl)cc1)CCC2` (stereo not drawn) the growth was 66% (inactive). With `COc1ccc(-c2nnc(SCC(=O)Nc3ccc(C(=O)/C=C/c4ccc(Cl)cc4)cc3)n2-c2ccccc2)cc1` the growth was 84.6% (inactive). With `Oc1[nH]c2ccccc2c1/C=c1/ccc2c(c1)N=C(c1ccc(C(F)(F)F)cc1)N=2` the growth was 43.3% (inactive). For `Fc1ccc(-c2nnc(N3CCOCC3)c3ccccc23)cc1`, the growth was 81.4% (inactive). In the case of `COc1ccc2cc(-c3nc(C)c(C(C)=O)c(-c4ccc(C)cc4)n3)ccc2c1`, the growth was 82.3% (inactive). With `C/C(=N\OC(=O)Nc1cccc(Cl)c1)c1ccccc1` the growth was 105% (inactive). In the case of `Cc1ccc(O)c(Cc2ccccc2)c1`, the growth was 92.4% (inactive). For `Oc1c(C(c2ccc(F)cc2)N2CCCCC2)ccc2cncnc12` (stereo not drawn), the growth was 25.8% (inactive). For `COc1ccc2[nH]cc(C(c3ccc(Cl)cc3)N3CCCC3)c2c1` (stereo not drawn), the growth was 65.9% (inactive). `COc1cc2c(cc1C)NC(=O)/C2=C\c1c[nH]c2ccccc12` was tested, and the growth was 94.6% (inactive). For `C=CCn1c(SCC(=O)Nc2ccc(/C(C)=N\O)cc2)nnc1-c1cc(-c2ccc(Cl)cc2)nc2ccccc12`, the growth was 33.5% (inactive). `COc1cccc2nc(Nc3cccc(NC(=O)c4cc(N5CCOCC5)cc(C(F)(F)F)c4)c3)ccc12` was tested, and the growth was 78.6% (inactive). `Cc1ccc(CSCc2ccc(C(=O)NC3CC3)o2)cc1` was tested, and the growth was 97.9% (inactive). In the case of `Cc1n(Cc2ccc3ccccc3n2)cc[n+]1Cc1ccc2ccccc2c1`, the growth was -0.0129% (active). In the case of `Cc1ccc(S(=O)(=O)NC(CCC(=O)Nc2ccc(Cl)cc2)C(=O)Nc2ccc(Cl)cc2)cc1` (stereo not drawn), the growth was 27.3% (inactive). For `O=C1Nc2ccccc2/C1=C/c1c[nH]c2ccccc12`, the growth was 73.5% (inactive).
